Reference: PubChem BioAssay (NCATS)
Records with an inconclusive call do not appear. A number with no mark means an inactive call. Calls of active or inactive are those of the source. Calls come from the whole dose curve; as a rule, active = well fitted inhibition curve with a large enough effect; inconclusive = small, poorly fitted or top-dose-only effect; inactive = no such curve, though single readings can be large or run the other way.

Experiment: Primary qHTS for inhibitors of nuclear receptor binding SET domain protein 2 (NSD2) in an RCH-ACV wild type WT cells (2C) (AID 1645877); note: nearly all actives have a fitted effect of over 70% in size
Details: RCH-ACV (leukaemia line) NSD2 WT (2C) viability, CellTiter-Glo, 72 h; series mostly up to 44.9 µM; activity change, negative = cell killing: at the top concentration
% is set by controls: 0 for no effect and ±100 for the full control effect; potency is the fitted concentration of half-maximal effect.

Row | SMILES | activity change, negative = cell killing | outcome | Potency
1 | CC(=O)O[C@H]1[C@H](OC(=O)C(C)C)[C@]2(C)OC3(CC[C@]2(C)[C@H]2CCC[C@]4(CO4)[C@]12C)COC(=O)C3 (some centres undefined) | -13.9% [at 17.3 µM] | – | –
2 | CC1=CC(=O)CC(C)(C)C1/C=C/C(C)OC1OC(COC2OCC(O)C(O)C2O)C(O)C(O)C1O (centres undefined) | -9.14% [at 17.3 µM] | – | –
3 | C=C1[C@H](OC(C)=O)[C@H]2[C@@H](OC(=O)c3ccccc3)[C@@H](C)C[C@]2(O)[C@@H](OC(C)=O)[C@H](C)/C=C/C(C)(C)C(=O)[C@H](OC(C)=O)[C@H]1OC(C)=O | -1.48% [at 17.3 µM] | – | –
4 | CC1CCC2C(C)(C)[C@H](O)CC[C@]2(C)C12Cc1c(O)cc3c(c1O2)CN(C(CCC(=O)O)C(=O)O)C3=O (some centres undefined) | -0.258% [at 17.3 µM] | – | –
5 | CC(=O)OC1CC(C(C)(C)O)OC2CCC3(C)OC4=C(C(=O)C=C5C(C)C(OC(C)=O)C6(C)C(C)OC546)C(O)C3C12C (centres undefined) | -21.1% [at 17.3 µM] | – | –
6 | COC(=O)C1=C[C@@H](O)[C@@H](O)[C@H](O[C@@H]2O[C@H](CO)[C@@H](O)[C@H](O)[C@H]2OC(=O)/C=C/c2ccccc2)C1 | 0.511% [at 17.3 µM] | – | –
7 | O=C(O)CCc1cccc(O)c1O[C@@H]1O[C@H](CO)[C@@H](O)[C@H](O)[C@H]1O | -4.82% | – | –
8 | CC(C)C1C(OC(=O)/C=C/c2ccccc2)CC2(C)OC2CCC2(C)OC2C1O (centres undefined) | -19.7% | – | –
9 | C=C1[C@H](OC(C)=O)[C@H]2[C@@H](OC(C)=O)C(C)C[C@]2(OC(C)=O)C(=O)[C@H](C)/C=C/C(C)(C)C(=O)[C@H](OC(=O)C(C)C)[C@H]1OC(C)=O (some centres undefined) | -2.22% [at 17.3 µM] | – | –
10 | COc1cc(/C=C/C(=O)O[C@H]2[C@H](O)[C@@H](CO)O[C@@]2(CO)O[C@H]2O[C@H](CO)[C@@H](O)[C@H](O)[C@H]2O)cc(OC)c1O | 3.08% [at 17.3 µM] | – | –
11 | CCCCCOC(=O)Nc1nc(=O)n(C2O[C@H](C)[C@@H](O)[C@H]2O)cc1F (some centres undefined) | – | inactive | –
12 | COc1cc(C2Oc3c(OC)cc(CCCO)cc3C2CO)ccc1O (centres undefined) | 0.834% | – | –
13 | C[C@@H]1O[C@@H](O[C@H]2[C@@H]3C=CO[C@@H](O[C@@H]4O[C@H](CO)[C@@H](O)[C@H](O)[C@H]4O)[C@@H]3[C@@]3(CO)O[C@@H]23)[C@H](O)[C@H](OC(=O)/C=C/c2ccc(O)c(O)c2)[C@H]1O | -9.26% [at 17.3 µM] | – | –
14 | CC(C)c1ccc2c(c1)C(=O)CC1C(C)(C(=O)O)CCCC21C (centres undefined) | -26.6% | – | –
15 | CC1(C)CC[C@]2(C(=O)O[C@@H]3O[C@H](CO[C@@H]4O[C@H](CO[C@@H]5O[C@H](CO)[C@H](O)[C@H](O)[C@H]5O)[C@@H](O)[C@H](O)[C@H]4O)[C@@H](O)[C@H](O[C@@H]4O[C@H](CO)[C@@H](O)[C@H](O)[C@H]4O)[C@H]3O)[C@H](O)C[C@]3(C)C(=CCC4[C@@]5(C)CC[C@H](O[C@@H]6OC[C@@H](O)[C@H](O)[C@H]6O)[C@@](C)(C(=O)O)C5CC[C@]43C)[C@@H]2C1 (some centres undefined) | – | inactive [at 9.23 µM] | –
16 | C/C=C1/[C@H](O[C@@H]2O[C@H](CO)[C@@H](O)[C@H](O)[C@H]2O)OC=C(C(=O)OC)[C@H]1CC(=O)OCCc1ccc(OC(=O)C[C@@H]2C(C(=O)OC)=CO[C@@H](O[C@@H]3O[C@H](CO)[C@@H](O)[C@H](O)[C@H]3O)/C2=C/C)cc1 | -15% [at 9.23 µM] | – | –
17 | O=C1C(Cl)=C(N2CCOCC2)C(=O)N1c1ccc(Cl)c(Cl)c1 | – | – | 8.93 µM (active)
18 | CC(CC(C)O[C@@H]1O[C@H](CO)[C@@H](O)[C@H](O)[C@H]1O)OC(=O)/C=C/c1ccc(O)cc1 (some centres undefined) | -14.1% [at 17.3 µM] | – | –
19 | CC1OC(O[C@@H]2[C@@H](O)[C@H](OC(=O)[C@]34CCC(C)(C)C[C@H]3C3=CCC5[C@@]6(C)CC[C@H](O[C@@H]7O[C@H](C(=O)O)[C@@H](O)[C@H](O[C@@H]8OC[C@@H](O)[C@H](O)[C@H]8O)[C@H]7O[C@@H]7O[C@H](CO)[C@H](O)[C@H](O)[C@H]7O)[C@@](C)(C=O)C6CC[C@@]5(C)[C@]3(C)C[C@H]4O)O[C@H](C)[C@@H]2OC2OC(C)C(OC3OCC(O)C(O)C3O)C(O)C2O)C(O)C(O)C1O (some centres undefined) | -13.7% [at 9.23 µM] | – | –
20 | O=C(O[C@@H]1O[C@H](CO)[C@@H](O)[C@H](O)[C@H]1O)c1ccccc1 | – | inactive | –

Row | SMILES | activity change, negative = cell killing | outcome | Potency
21 | C[C@]1(C2CCCC2)Cc2cc(OCC(=O)O)c(Cl)c(Cl)c2C1=O | – | inactive | –
22 | CC(C)(O)C1CCC2(C)CCCC(C)(O)C2C1 (centres undefined) | -8% | – | –
23 | C[C@@H]1CC2OC(=O)C3=C2C(CCC3O)[C@@]12C[C@@H](c1ccoc1)OC2=O (some centres undefined) | -2.54% | – | –
24 | C=C1C[C@]23C[C@H]1CC[C@H]2[C@]1(C)CC[C@H](O)[C@@](C)(C(=O)O)[C@H]1[C@@H]3C(=O)O | -30% | – | –
25 | C[C@@H]1C[C@@H](O)[C@@]2(CO)C(CO)=CCC[C@@H]2[C@@]12C[C@@H](c1ccoc1)OC2=O | -9.1% | – | –
26 | CC1(C)CC[C@]2(C(=O)O[C@@H]3O[C@H](CO)[C@@H](O)[C@H](O)[C@H]3O)CC[C@]3(C)C(=CCC4[C@@]5(C)CC[C@H](O[C@H]6O[C@H](CO)[C@@H](O)[C@H](O[C@@H]7O[C@H](CO)[C@@H](O)[C@H](O)[C@H]7O)[C@H]6O)C(C)(C)C5CC[C@]43C)[C@@H]2C1 (some centres undefined) | 2.79% [at 9.23 µM] | – | –
27 | C=C1[C@@H]2CC[C@@]3(C)[C@H](c4ccoc4)OC(=O)C[C@]13O[C@H]1CC(=O)C(C)(C)[C@H](C(O)C(=O)OC)[C@]12C (some centres undefined) | 3.69% [at 17.3 µM] | – | –
28 | COc1cc(/C=C/C(=O)OC[C@H]2O[C@@H](OC3CC(C)=C(C(=O)O)C(C)(C)C3)[C@H](O)[C@@H](O)[C@@H]2O)cc(OC)c1O (some centres undefined) | – | inactive [at 17.3 µM] | –
29 | C=C1CC/C=C(/C(=O)O)CCC2C1CC2(C)C (centres undefined) | – | inactive | –
30 | CC(C)C1CCC(CO)=CC1/C=C(\CO)C(=O)OCC1(O)CCC(C(C)C)C2C=C(C(=O)O)COC(=O)C21 (centres undefined) | -11.2% [at 17.3 µM] | – | –
31 | CC(=O)c1c(C)cccc1O[C@@H]1O[C@H](CO)[C@@H](O)[C@H](O)[C@H]1O | -4.64% | – | –
32 | CCC(C)/C=C(C)/C=C/C1=CC2=C(Cl)C(=O)C(C)(OC(C)=O)C(=O)C2=CN1CCCCC(N)C(=O)O (centres undefined) | -17.7% [at 17.3 µM] | – | –
33 | CC1OC(OC2C(OC(=O)[C@]34CCC(C)(C)C[C@H]3C3=CCC5[C@@]6(C)CC[C@H](OC7OC(C(=O)O)C(O)C(O)C7O)C(C)(C)C6CC[C@@]5(C)[C@]3(C)CC4O)OC(CO)C2O)C(O)C(O)C1OC1OCC(O)C(O)C1O (some centres undefined) | -12.2% [at 9.23 µM] | – | –
34 | C=C1C(OC(C)=O)CCC2(C)CCC(C(C)(C)O)CC12 (centres undefined) | -19.7% | – | –
35 | CC1(C)CCC[C@]2(C)C1CC=C(CO)[C@H]2CC/C(=C/CO)CO (some centres undefined) | -19.3% | – | –
36 | CCC(C)/C=C(C)/C=C/C1=CC2=C(Cl)C(=O)C(C)(OC(C)=O)C(=O)C2=CN1C(CC(=O)O)C(=O)O (centres undefined) | -19.4% [at 17.3 µM] | – | –
37 | CC(=C\C(C)O)/C=C(\C)C(=O)CC1CC(CC(N)=O)CC(=O)O1 (centres undefined) | 2.69% | – | –
38 | C=C1C(OC(C)=O)CCC2(C)CC3(O)OC(=O)C(C)=C3CC12 (centres undefined) | -19.6% | – | –
39 | CC(C)(O)C(O)C(=O)OCc1ccc(O[C@@H]2O[C@H](CO)[C@@H](O)[C@H](O)[C@H]2O)cc1 (some centres undefined) | 4.71% [at 17.3 µM] | – | –
